# Measurements reported in PubChem BioAssay (NCATS).
# Several values for one entry are separate records, joined by “and”; a condition that tells them apart may be missing. Equal values may be shown once. Results filed as inconclusive are left out. Entries that show only a call come without a potency. Activity calls are given as the source filed them. Unless noted, calls come from the whole dose curve; as a rule, active = well fitted curve in the direction sought with a large enough effect; inconclusive = small, poorly fitted or top-dose-only effect, or another doubt; inactive = no such curve, though single readings can be large; an effect the other way counts as inactive or inconclusive.
# Tests used:
# [1] = biological target: Cytochrome P450 2D6 (Homo sapiens) (UniProt P10635); experiment: Cytochrome P450 family 2 subfamily D member 6 (CYP2D6) small molecule antagonists: luciferase biochemical (cell-free) qHTS assay (AID 1645840; active = well fitted curve in the direction sought with a large enough effect in the repeat runs; an effect the other way counts as inactive or inconclusive; note: nearly all actives have a fitted effect of over 55% in size; note: potency is the fitted concentration of half-maximal effect)
# Sequence of Cytochrome P450 2D6 (Homo sapiens) (P10635 whole entry, looked up): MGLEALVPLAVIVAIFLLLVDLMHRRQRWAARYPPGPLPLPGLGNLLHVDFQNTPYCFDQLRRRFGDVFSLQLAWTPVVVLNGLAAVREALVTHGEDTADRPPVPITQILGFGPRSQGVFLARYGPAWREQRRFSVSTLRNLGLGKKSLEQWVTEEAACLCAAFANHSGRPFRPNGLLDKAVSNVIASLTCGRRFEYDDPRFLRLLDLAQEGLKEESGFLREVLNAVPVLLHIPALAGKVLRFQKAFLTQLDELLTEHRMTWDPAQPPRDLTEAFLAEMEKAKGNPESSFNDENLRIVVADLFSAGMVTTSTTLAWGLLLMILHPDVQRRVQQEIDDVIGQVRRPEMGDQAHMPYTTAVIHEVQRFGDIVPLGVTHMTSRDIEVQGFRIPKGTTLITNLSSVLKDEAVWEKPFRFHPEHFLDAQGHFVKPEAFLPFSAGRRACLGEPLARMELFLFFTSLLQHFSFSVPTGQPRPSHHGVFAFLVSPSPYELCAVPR
# Method in brief: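 P450-Glo CYP2D6 system: proluciferin substrate converted by enzyme to luciferin, read by luminescence proportional to activity. Enzyme-substrate mix with compound 10 min at room temperature, then NADPH regeneration 1 h before detection reagent.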
# [2] = Primary qHTS for inhibitors of nuclear receptor binding SET domain protein 2 (NSD2) in an isogenic RCH-ACV NSD2 p.E1099K mutant (9B) (AID 1645876); note: nearly all actives have a fitted effect of over 70% in size; note: potency is the fitted concentration of half-maximal effect
# [3] = Primary qHTS for inhibitors of nuclear receptor binding SET domain protein 2 (NSD2) in an RCH-ACV wild type WT cells (2C) (AID 1645877); note: nearly all actives have a fitted effect of over 70% in size; note: potency is the fitted concentration of half-maximal effect
# [4] = biological target: Cytochrome P450 3A4 (Homo sapiens) (UniProt P08684); experiment: Cytochrome P450 family 3 subfamily A member 4 (CYP3A4) small molecule antagonists: luciferase qHTS assay (AID 1645841; active = well fitted curve in the direction sought with a large enough effect in the repeat runs; an effect the other way counts as inactive or inconclusive; note: nearly all actives have a fitted effect of over 45% in size)
# Sequence of Cytochrome P450 3A4 (Homo sapiens) (P08684 whole entry, looked up): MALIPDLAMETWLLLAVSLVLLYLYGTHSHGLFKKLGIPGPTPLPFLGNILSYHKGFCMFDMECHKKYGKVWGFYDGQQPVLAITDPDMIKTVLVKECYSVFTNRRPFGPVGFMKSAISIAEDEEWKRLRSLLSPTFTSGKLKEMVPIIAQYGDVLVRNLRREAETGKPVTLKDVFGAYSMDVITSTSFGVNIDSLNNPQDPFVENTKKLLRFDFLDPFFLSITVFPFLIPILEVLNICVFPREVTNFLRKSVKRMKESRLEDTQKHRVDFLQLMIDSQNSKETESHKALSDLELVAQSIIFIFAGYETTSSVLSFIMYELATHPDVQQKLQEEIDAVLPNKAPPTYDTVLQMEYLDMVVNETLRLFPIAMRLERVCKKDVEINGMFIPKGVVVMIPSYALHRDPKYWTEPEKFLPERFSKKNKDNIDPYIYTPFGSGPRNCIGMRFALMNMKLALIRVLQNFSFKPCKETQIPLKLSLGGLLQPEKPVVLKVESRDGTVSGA
# Method in brief: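 P450-Glo CYP3A4 enzyme with proluciferin substrate preincubated 10 min with compound at room temperature, then NADPH regeneration 1 h. Luciferin detection reagent added for 20 min; luminescence recorded. Ketoconazole positive control.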
# [5] = biological target: Cytochrome P450 2C9 (Homo sapiens) (UniProt P11712); experiment: Cytochrome P450 family 2 subfamily C member 9 (CYP2C9) small molecule antagonists: luciferase biochemical (cell-free) qHTS assay (AID 1645842; active = well fitted curve in the direction sought with a large enough effect in the repeat runs; an effect the other way counts as inactive or inconclusive; note: nearly all actives have a fitted effect of over 55% in size; note: potency is the fitted concentration of half-maximal effect)
# Sequence of Cytochrome P450 2C9 (Homo sapiens) (P11712 whole entry, looked up): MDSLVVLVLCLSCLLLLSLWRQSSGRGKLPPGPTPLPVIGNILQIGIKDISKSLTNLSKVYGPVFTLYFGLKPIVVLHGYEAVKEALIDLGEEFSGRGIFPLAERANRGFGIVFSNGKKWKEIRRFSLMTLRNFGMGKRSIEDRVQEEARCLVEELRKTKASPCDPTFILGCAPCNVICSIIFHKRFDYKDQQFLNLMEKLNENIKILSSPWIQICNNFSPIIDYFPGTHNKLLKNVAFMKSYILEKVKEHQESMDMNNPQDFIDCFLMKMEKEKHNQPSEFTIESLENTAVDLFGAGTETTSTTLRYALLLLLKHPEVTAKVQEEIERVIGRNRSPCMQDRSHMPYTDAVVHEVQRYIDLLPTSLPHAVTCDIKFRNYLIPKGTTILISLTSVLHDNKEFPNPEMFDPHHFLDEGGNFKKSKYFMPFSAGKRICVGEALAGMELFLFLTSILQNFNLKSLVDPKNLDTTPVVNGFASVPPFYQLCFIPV
# Method in brief: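 P450-Glo CYP2C9 system: proluciferin substrate with enzyme in mix containing 0.4% BSA, 10 min at room temperature, then NADPH regeneration solution added and incubated 1 h at 37C. Detection reagent stopped reaction; luminescence read after 20 min as RLU.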
SMILES,Potency [1],Potency [2],Potency [3],Potency [4],Potency [5]
CCN(CC)CCOc1ccc(/C(=C(\Cl)c2ccccc2)c2ccccc2)cc1,1.38 µM (active),15 µM (active) and 8.33 µM (active),11.9 µM (active) and 5.25 µM (active),–,–
O=C1NC2CCCCN2C12CCN(CCCN1c3ccccc3CCc3ccc(Cl)cc31)CC2 (centres undefined),2.45 µM (active),18.3 µM (active),21.1 µM (active),–,–
O=C(OCC(COC(=O)c1cccnc1)(COC(=O)c1cccnc1)COC(=O)c1cccnc1)c1cccnc1,inactive,inactive,inactive,–,–
CC(=O)[C@@]1(O)CC[C@H]2[C@@H]3C[C@H](C)C4=CC(=O)CC[C@]4(C)[C@H]3CC[C@@]21C,inactive,23.7 µM (active),15 µM (active),–,–
Cc1c(C)c2c(c(C)c1OC(=O)CCC(=O)OCCO)CC[C@@](C)(CCC[C@H](C)CCC[C@H](C)CCCC(C)C)O2,12.3 µM (active),21.1 µM (active),–,–,–
CCCCCCCCCCCCCCCC[N+](C)(C)Cc1ccccc1,0.195 µM (active),0.75 µM (active),0.668 µM (active),–,–
COC(=O)/C=C(/C)N,inactive,inactive,–,–,–
O=C(CCOCCOCCOCCOCCC(=O)Nc1c(I)cc(I)c(C(=O)O)c1I)Nc1c(I)cc(I)c(C(=O)O)c1I,–,inactive,inactive,inactive,inactive
O=S(=O)(O)c1ccc2nc(-c3ccccc3)[nH]c2c1,9.77 µM (active),inactive,inactive,–,–
CCCCCCCCCCCCCCCCCCNC(=O)OC1CCN(C(=O)OC[C@H](COC(=O)N(Cc2cccc[n+]2CC)C(=O)c2ccccc2OC)OC)CC1,17.4 µM (active),2.66 µM (active),2.66 µM (active),–,–
CC(C)(C)C(=O)OCOC(=O)C1N2C(=O)CC2S(=O)(=O)C1(C)C (centres undefined),inactive,inactive,inactive,–,–
Cc1[nH]cnc1-c1ccc(Cl)cc1,17.4 µM (active),inactive,inactive,–,–
N=C(N)c1ccc(OCCCOc2ccc(C(=N)N)cc2)cc1,–,–,–,inactive,–
O=C(NN1CCCC1)NS(=O)(=O)c1ccc(Cl)cc1,–,–,–,inactive,–
O=C(Nc1ccc(Cl)cc1)Nc1ccc(Cl)c(Cl)c1,–,6.68 µM (active),6.68 µM (active),–,4.36 µM (active)
OCCCc1ccccc1,–,inactive,inactive,–,inactive
O=C(CS(=O)Cc1ccco1)NC/C=C\COc1cc(CN2CCCCC2)ccn1 (centres undefined),–,inactive,inactive,–,inactive
CCCCCCCC(=O)[O-].CCCCCCCC(=O)[O-].[Zn+2],–,inactive,inactive,–,inactive
